The full data set covers some 7,900 targets. This sample favours those with a hit. About 0.6% of all pairs of compound and target were hits.
What follows are targets tested with c1cn2cc(-c3ccc4cn[nH]c4c3)nc(Nc3ccc(N4CCOCC4)cc3)c2n1 [entospletinib] (assay: log2 fold change, soluble protein after heating vs DMSO (PISA); higher = thermal stabilisation; K562 cells, 10 uM, 30 min; active = over 0.2 and 3.5 SD of the protein, either way, in both replicates (recomputed)).
In short: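 Soluble protein was defined as the supernatant after 21,000xg for 90 min. It came from K562 cells at 2×10^6 cells/mL given 10 μM compound for 30 min, heated in aliquots for 3 min across 48°C-58°C, pooled, and extracted in PBS with 0.5% NP-40 at 4°C, and was quantified by TMTpro 16plex LC-MS/MS with equalised channel sums. Thermal stability against control samples, from duplicates, is reported as log2 fold change.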

UniProt Q96PV7, sequence (Q96PV7 whole entry, looked up): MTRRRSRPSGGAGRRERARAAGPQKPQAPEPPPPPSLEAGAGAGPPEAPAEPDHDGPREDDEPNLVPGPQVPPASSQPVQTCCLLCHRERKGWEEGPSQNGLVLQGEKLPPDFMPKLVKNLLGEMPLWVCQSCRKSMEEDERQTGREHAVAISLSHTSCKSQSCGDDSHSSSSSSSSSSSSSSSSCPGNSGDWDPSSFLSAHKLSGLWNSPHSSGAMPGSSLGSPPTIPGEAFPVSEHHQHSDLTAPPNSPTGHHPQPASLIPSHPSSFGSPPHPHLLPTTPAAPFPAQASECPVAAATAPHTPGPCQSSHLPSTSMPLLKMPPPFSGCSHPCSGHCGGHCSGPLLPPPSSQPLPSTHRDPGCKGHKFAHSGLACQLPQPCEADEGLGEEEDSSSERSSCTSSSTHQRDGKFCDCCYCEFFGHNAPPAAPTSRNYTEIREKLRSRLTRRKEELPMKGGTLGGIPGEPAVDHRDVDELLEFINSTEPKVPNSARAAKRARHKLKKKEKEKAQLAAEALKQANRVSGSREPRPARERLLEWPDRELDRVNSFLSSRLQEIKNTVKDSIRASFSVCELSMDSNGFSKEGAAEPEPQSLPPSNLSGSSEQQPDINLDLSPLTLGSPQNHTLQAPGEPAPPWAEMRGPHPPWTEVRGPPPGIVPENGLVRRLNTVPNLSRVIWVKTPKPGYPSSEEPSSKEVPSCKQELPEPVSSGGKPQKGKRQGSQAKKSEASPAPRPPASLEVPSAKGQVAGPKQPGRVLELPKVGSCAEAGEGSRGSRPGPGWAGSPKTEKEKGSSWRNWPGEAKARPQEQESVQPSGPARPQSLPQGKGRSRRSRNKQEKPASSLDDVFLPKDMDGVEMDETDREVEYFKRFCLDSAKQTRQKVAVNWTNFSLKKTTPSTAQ
UniProt Q04637, sequence (Q04637 whole entry, looked up): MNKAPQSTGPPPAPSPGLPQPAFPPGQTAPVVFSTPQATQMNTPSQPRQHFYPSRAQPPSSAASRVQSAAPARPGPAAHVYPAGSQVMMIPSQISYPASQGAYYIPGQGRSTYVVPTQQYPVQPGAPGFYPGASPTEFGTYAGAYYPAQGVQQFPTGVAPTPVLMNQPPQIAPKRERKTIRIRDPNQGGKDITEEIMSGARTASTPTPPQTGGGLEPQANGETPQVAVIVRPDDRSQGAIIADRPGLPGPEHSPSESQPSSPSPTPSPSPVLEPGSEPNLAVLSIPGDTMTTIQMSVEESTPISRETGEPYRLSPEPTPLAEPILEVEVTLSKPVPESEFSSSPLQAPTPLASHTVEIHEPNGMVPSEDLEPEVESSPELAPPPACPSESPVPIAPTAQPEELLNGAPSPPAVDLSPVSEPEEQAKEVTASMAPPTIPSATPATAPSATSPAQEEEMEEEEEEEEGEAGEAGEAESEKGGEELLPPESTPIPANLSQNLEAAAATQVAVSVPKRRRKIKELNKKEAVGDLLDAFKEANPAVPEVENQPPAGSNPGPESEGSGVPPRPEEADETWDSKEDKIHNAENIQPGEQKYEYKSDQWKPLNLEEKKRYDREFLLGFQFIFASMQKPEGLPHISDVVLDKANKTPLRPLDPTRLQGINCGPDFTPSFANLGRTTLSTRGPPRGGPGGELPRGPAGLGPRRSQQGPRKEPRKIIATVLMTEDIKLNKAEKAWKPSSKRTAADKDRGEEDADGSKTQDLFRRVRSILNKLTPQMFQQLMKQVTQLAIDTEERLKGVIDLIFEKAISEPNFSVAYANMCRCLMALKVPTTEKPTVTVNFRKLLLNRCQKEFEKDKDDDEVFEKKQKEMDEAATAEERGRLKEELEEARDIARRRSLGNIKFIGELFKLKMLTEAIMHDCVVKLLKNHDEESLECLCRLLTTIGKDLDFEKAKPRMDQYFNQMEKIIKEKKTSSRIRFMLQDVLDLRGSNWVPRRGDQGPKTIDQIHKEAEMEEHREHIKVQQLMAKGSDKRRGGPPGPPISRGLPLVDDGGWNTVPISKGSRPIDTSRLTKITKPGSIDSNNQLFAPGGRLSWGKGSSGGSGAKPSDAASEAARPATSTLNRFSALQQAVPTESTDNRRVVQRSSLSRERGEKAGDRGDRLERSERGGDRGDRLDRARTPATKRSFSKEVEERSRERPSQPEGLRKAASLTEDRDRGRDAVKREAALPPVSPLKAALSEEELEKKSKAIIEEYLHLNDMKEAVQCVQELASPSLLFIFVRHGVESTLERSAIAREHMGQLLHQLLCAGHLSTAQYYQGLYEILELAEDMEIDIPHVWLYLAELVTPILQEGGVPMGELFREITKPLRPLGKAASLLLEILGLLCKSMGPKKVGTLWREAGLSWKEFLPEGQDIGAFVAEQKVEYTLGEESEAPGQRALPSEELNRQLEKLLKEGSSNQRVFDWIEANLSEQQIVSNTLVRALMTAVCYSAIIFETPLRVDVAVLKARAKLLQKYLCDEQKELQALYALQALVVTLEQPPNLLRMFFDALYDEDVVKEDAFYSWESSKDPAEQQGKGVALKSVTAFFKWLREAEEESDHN
UniProt P35222, sequence (P35222 whole entry, looked up): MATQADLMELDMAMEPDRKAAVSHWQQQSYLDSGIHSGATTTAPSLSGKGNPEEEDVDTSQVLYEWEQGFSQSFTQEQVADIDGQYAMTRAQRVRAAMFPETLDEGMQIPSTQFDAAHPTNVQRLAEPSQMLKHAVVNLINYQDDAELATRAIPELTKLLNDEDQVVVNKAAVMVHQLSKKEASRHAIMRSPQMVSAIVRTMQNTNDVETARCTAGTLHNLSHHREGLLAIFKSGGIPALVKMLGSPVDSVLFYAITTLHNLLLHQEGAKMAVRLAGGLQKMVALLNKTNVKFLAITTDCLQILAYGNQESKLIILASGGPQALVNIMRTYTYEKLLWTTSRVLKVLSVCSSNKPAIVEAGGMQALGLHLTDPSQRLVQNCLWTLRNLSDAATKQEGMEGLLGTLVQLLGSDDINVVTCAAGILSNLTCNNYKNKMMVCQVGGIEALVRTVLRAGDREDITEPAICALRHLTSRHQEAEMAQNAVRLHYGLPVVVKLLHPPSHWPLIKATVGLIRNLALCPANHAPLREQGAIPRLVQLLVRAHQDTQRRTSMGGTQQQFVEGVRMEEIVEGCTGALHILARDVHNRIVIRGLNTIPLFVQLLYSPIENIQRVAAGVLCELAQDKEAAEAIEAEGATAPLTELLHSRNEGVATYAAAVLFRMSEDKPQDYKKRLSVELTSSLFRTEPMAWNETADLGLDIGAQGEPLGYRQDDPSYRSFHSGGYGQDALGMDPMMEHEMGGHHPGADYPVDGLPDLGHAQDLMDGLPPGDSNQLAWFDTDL
UniProt Q9UJU6, sequence (Q9UJU6 whole entry, looked up): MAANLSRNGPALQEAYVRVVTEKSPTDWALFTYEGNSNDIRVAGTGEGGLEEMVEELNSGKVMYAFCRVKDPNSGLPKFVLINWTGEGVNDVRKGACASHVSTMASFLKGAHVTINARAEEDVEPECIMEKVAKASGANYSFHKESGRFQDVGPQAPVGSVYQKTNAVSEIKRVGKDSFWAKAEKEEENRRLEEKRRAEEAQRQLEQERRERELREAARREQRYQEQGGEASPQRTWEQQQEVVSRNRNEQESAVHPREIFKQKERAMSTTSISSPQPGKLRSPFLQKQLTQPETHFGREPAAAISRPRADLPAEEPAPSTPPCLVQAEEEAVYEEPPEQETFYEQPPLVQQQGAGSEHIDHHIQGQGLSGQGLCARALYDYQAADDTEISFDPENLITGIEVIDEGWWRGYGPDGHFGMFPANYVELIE
UniProt Q8N8J7, sequence (Q8N8J7 whole entry, looked up): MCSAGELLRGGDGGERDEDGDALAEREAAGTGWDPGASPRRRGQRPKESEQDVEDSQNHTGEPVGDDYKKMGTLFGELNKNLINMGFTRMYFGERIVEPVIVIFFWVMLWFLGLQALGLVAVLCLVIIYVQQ
UniProt P11182, sequence (P11182 whole entry, looked up): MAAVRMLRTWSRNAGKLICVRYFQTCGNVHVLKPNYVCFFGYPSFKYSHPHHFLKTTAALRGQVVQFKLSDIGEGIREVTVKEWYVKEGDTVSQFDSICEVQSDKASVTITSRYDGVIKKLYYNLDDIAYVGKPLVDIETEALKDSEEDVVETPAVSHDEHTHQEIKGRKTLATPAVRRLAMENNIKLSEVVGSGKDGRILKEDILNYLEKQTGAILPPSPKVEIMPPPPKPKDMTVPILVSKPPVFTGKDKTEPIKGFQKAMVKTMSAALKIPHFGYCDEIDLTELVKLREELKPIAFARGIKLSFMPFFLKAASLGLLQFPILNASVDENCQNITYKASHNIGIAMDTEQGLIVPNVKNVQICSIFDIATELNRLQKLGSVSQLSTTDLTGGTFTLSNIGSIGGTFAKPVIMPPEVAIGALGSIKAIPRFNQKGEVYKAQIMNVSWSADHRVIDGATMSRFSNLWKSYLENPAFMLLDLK
UniProt Q9NX74, sequence (Q9NX74 whole entry, looked up): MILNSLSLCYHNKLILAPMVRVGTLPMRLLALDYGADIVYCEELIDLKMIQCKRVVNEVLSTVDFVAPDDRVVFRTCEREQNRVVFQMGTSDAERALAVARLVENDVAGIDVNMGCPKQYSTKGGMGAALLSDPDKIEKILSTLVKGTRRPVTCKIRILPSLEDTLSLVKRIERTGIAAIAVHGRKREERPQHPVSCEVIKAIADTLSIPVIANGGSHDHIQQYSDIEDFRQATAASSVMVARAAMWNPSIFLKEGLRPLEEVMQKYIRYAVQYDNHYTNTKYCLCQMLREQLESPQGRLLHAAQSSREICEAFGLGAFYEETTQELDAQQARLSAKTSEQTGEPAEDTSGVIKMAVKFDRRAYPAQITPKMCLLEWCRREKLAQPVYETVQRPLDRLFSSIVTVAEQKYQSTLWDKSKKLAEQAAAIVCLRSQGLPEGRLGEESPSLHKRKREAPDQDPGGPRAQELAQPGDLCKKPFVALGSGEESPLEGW

log2 fold change, inactive:
FAM114A2 (UniProt Q9NRY5) -0.022
DUS2 (UniProt Q9NX74) -0.063
FAM160A2 isoform 2 (UniProt Q8N612) 0.039
DBNL isoform 3 (UniProt Q9UJU6) -0.087
DIP2A (UniProt Q14689) -0.128
FAM241A (UniProt Q8N8J7) -0.008
CTNNB1 (UniProt P35222) -0.212
EIF4G1 isoform 8 (UniProt Q04637) 0.024
FAM193B (UniProt Q96PV7) -0.031
FAM122A (UniProt Q96E09) -0.012
DBT (UniProt P11182) 0.025

Source: the supplement of paper PMC10849652
